Bioassay records (PubChem)
The list is not random: actives were taken first. Their share in the collection is about 1.4%.
GLS inhibitor: blocks human kidney-isoform glutaminase activity | O94925 | GLS enzymatic activity, qHTS titration | Potency, µM (doses to about 45.5 µM), for the others: at the top dose activity change, negative = inhibition, usual class: inhibitors | actives 0.21% (n = 410,000) | AID 624170; note: potency is the fitted concentration of half-maximal effect; % is set by controls: 0 for no effect and ±100 for the full control effect
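hKGA in 45 mM KH2PO4 pH 8.2, 0.02% Tween-20 with pin-transferred compounds; 1 mM L-glutamine (stock) plus glutamate oxidase/HRP/Amplex Red coupling added. Fluorescence read initially and after 30 min at RT.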
PKM2 act: PKM2 (human) enzyme activation; Potency, µM (series often up to 57.5 µM), inactives show at the highest dose activation, most hits filed as activators; purified PKM2, Kinase-Glo ATP luminescence, activation; response scale: 0% is enzyme alone, no compound; actives 0.34% (n = 260,000); P14618; note: potency is the fitted concentration of half-maximal effect; % is set by controls: 0 for no effect and ±100 for the full control effect; nearly all actives have a fitted effect of over 55% in size
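ATP formation by purified human PK-M2, quantified via coupled luciferase luminescence after 1 h at room temperature with 0.1 mM ADP and 0.5 mM PEP final.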
mIDH1 inhibitor: inhibitors of human mutant IDH1 R132H; IDH1-R132H enzyme, NADPH consumption, diaphorase/resazurin fluorescence; actives 0.093% (n = 390,000); Potency, µM (titrated, usually from 76.6 µM), for the others: at the highest dose activity change, negative = inhibition, hits mostly inhibitors; O75874; note: potency is the fitted concentration of half-maximal effect; % is set by controls: 0 for no effect and ±100 for the full control effect; nearly all actives have a fitted effect of over 65% in size
Target sequence (O75874 whole entry R132H, stated change not applied): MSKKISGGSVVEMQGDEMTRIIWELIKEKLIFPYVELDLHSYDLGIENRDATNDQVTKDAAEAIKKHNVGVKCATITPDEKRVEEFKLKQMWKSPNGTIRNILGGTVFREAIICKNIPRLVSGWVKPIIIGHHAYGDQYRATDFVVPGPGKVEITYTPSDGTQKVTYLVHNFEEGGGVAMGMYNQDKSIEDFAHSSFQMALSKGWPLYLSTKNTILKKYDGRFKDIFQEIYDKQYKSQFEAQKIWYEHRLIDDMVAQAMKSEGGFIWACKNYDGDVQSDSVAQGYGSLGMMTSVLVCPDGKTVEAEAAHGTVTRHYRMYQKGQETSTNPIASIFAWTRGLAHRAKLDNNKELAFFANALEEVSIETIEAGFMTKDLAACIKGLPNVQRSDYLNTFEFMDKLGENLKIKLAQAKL
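IDH1-R132H (0.5 ug/mL dispensed) in pH 7.5 Tris buffer was preincubated 30 min with compound, then given a substrate mix of 0.016 mM NADPH and 2 mM alpha-KG for 80 min at room temperature; remaining NADPH was read by diaphorase/resazurin fluorescence.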
LDHA inh: LDHA (human) enzyme inhibition | P00338 | actives 0.15% (n = 480,000) | activity change, % (values are at about 110 or 230 µM) | AID 1347041 | purified LDHA, NADH/diaphorase-resazurin fluorescence; stronger effect = lower value; in the data active = activity change below about -30%; inconclusive = mostly about -25% to -30%;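 note: plate controls were DMSO wells for no effect and wells without enzyme for full effect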
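Resorufin fluorescence (ex540/em590), read at 0 and 20 min after diaphorase/resazurin addition, reports the NADH left after a 5 min room-temperature reaction of 2 nM human LDH5 with 0.06 mM NADH and 0.2 mM pyruvate.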
rTrxR1 inhibitor: inhibitors of rat thioredoxin reductase 1 | actives 1% (n = 390,000) | O89049 | recombinant rTrxR1, NADPH fluorescence consumption, selenite substrate | Potency, µM (top dose mostly 114 µM), for inactives: at the top dose activity change, negative = inhibition, most hits filed as inhibitors; note: potency is the fitted concentration of half-maximal effect; % is set by controls: 0 for no effect and ±100 for the full control effect; nearly all actives have a fitted effect of over 65% in size
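Rat TrxR1 (90 nM in the dispensed reagent) was pre-reduced with 400 uM NADPH for 5 min at room temperature, then incubated with compound for 15 min. After 400 uM selenite was added, NADPH fluorescence (Ex 340/Em 450 nm) was followed for 8 min.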
TrxR1 substrate: substrates of rat thioredoxin reductase 1; O89049; purified TrxR1 substrate turnover, NADPH consumption readout; Potency, µM (doses to about 114 µM), inactives show at the highest dose activity change, negative = substrate turnover; actives 0.01% (n = 390,000); AID 588456; note: potency is the fitted concentration of half-maximal effect; % is set by controls: 0 for no effect and ±100 for the full control effect; nearly all actives have a fitted effect of over 50% in size
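Rat TrxR1, dispensed at 90 nM, was prereduced with 400 uM NADPH (final) for 5 min at ~22 deg C, then incubated with compound 15 min before 400 uM selenite. A first-read NADPH fluorescence drop versus no-compound background flagged substrates.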
IDH1 autofl: autofluorescence interference, mutant IDH1 hit counter-screen | shares compounds with mIDH1 inhibitor | 750 tested, under 10 active | Resorufin detection reagent fluorescence interference, cell-free | inhibition of signal, % at 51.2 µM;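 note: 0% = wells with normal resorufin and full inhibition = wells lacking resorufin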
IDH1 WT: selectivity of mutant IDH1 inhibitors: human wild-type IDH1. actives 9% (n = 750). AID 623995. shares compounds with mIDH1 inhibitor. WT IDH1 enzyme, NADPH diaphorase/resazurin fluorescence. Potency, µM (doses to about 115 µM), inactives show at the highest dose activity change, negative = inhibition, hits mostly inhibitors;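 note: potency is the fitted concentration of half-maximal effect; 0% = full WT IDH1 enzyme control and full inhibition = no enzyme wells; nearly all actives have a fitted effect of over 55% in size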
Target sequence (O75874 whole entry, looked up): as the sequence (O75874 whole entry R132H, stated change not applied) above, with H132R counted along it
IDH1 R132H conf: confirmation of human mutant IDH1 inhibitors; shares compounds with mIDH1 inhibitor; IDH1 R132H enzyme, NADPH diaphorase/resazurin fluorescence; Potency, µM (doses to about 76.6 µM), inactives show at the top dose activity change, negative = inhibition, most hits filed as inhibitors; actives 83% (n = 750); AID 624002; note: potency is the fitted concentration of half-maximal effect; nearly all actives have a fitted effect of over 50% in size
An asterisk follows results filed as active; i = inactive; ? = inconclusive; · = no result shown; ! = a repeat was not active; [ ] = another dose, or the depositor's remark. Unless noted, calls come from the whole dose curve; as a rule, active = well fitted curve in the direction sought with a large enough effect; inconclusive = small, poorly fitted or top-dose-only effect, or another doubt; inactive = no such curve, though single readings can be large; an effect the other way counts as inactive or inconclusive.

SMILES	GLS inhibitor	PKM2 act	mIDH1 inhibitor	LDHA inh	rTrxR1 inhibitor	TrxR1 substrate	IDH1 autofl	IDH1 WT	IDH1 R132H conf
COc1ccccc1/C=C1\SC(=S)N(CCC(=O)Nc2ccc(C(=O)O)c(O)c2)C1=O	-2.5%	·	-5.4%	3.0	-2.1%	-0.9%	·	·	·
COc1ccccc1C1CC(c2ccc(Br)cc2)=NN1C(=O)c1cccnc1 (stereo not given)	-3.9%	3.5%	46.5µM*	0.0	14.9%	-0.9%	0.3	-4.9%	22.4µM*
CC(=O)Nc1ccc(SC(C)C(=O)c2ccc3c(c2)CCC3)cc1 (stereo not given)	·	·	·	8.6	·	·	·	·	·
CC1CC(C)CN(C(=O)c2ccc3c(c2)N(Cc2ccccc2)C(=O)CS3=O)C1 (stereo not given)	·	·	·	-7.5	·	·	·	·	·
CCCCNc1c(-c2cccc(-c3ccc(OC)cc3)c2)nc2ccc(C)cn12	23.3%	·	?	-0.6	27.9%	51.8%	-7.4	?	6.31µM*
Cc1ccc(N(C(=O)Cc2cccs2)C(C(=O)NC2CCCCC2)c2ccccn2)cc1C (stereo not given)	3.0%	-1.7%	?	-0.9	-8.5%	-10.6%	-1.1	2.1%	10µM*
O=C(O)CCCCCN1C(=O)/C(=C/c2cn(-c3ccccc3)nc2-c2cccs2)SC1=S	3.3%	·	?	-0.9	-16.8%	-16.4%	-2.3	1.0%	35.5µM*
Cc1cc(/C=N/n2c(COc3ccccc3)nc3ccccc3c2=O)c(O)c([N+](=O)[O-])c1	6.5%	-2.9%	?	-1.6	-2.3%	-8.0%	5.8	3.5%	31.6µM*
CCc1ccc(N(C(=O)c2ccco2)C(C(=O)NC2CCCC2)c2ccco2)cc1 (stereo not given)	0.5%	·	?	-7.7	2.9%	-0.6%	-6.7	-7.2%	39.8µM*
Cc1ccc(C(C)C)c(Oc2ccc(C#N)c(C#N)c2)c1	·	·	·	-4.0	·	·	·	·	·
COc1ccc(N(C(=O)Cc2cccs2)C(C(=O)NC2CCCC2)c2ccncc2)cc1OC (stereo not given)	1.0%	-6.6%	24.8%	5.2	18.6%[57.1 µM]	11.7%[0.0914 µM]	·	·	·
CC(C)c1ccc(NC(=O)C(c2ccccc2)N2CC(=O)Nc3ccccc32)cc1 (stereo not given)	0.7%	2.9%	?	2.5	18.7%	2.0%	0.5	-2.0%	25.1µM*
NC(=O)CN1C(=O)/C(=c2\sc3nc(=O)c(Cc4ccccc4)nn3c2=O)c2ccccc21	-18.9%	4.5%	?	5.4	17.8µM*	3.0%	2.3	39.7%	-6.1%
CCOC(=O)N1CCN(C(=O)CCC(=O)c2ccc(OCC)cc2)CC1	-4.3%	-15.7%	-3.3%	-5.2	10.6%	2.0%	·	·	·
CNC(=O)/C(C#N)=C/c1c(N(Cc2ccccc2)Cc2ccccc2)nc2c(C)cccn2c1=O	7.4%	-9.6%	52.1µM*	-5.9	17.7%[57.1 µM]	-10.9%	-1.5	1.9%	14.1µM*
COc1ccc(C2c3c(-c4cc(Cl)c(C)cc4O)n[nH]c3C(=O)N2Cc2cccnc2)cc1OC (stereo not given)	6.3%	-4.7%	?	-1.1	2.4%	0.5%	7.8	5.2%	28.2µM*
O=c1c2ccccc2nc2n1CCC2	?	-14.7%	16.5µM*	-11.5	-4.3%	-4.5%	-0.5	?	2.6%
O=C(O)COc1ccc(/C=C2\SC(=Nc3ccccc3)N(c3ccccc3)C2=O)cc1	11.5%	5.6%	-9.4%	0.0	-19.4%	-15.1%	·	·	·
COc1ccc(-n2cc(-c3ccccc3)c3c(NC4CCCC4)ncnc32)cc1	-3.1%	·	31.6µM*	2.1	10.9%[57.1 µM]	-3.7%[57.1 µM]	0.1	-13.9%	14.1µM*
C[C@H]1CN([C@@H](C)CO)C(=O)c2cccc(NC(=O)Nc3ccc(C(F)(F)F)cc3)c2O[C@@H]1CN(C)S(=O)(=O)c1ccccc1	1.9%	·	?	2.5	4.8%	-11.7%	1.6	-13.8%	?
CC(=O)NC1C(=O)N(CCN2CCOCC2)c2ccc(Br)cc21 (stereo not given)	?	·	?	-0.5	4.3%	5.2%[0.0914 µM]	·	·	·
Cc1ccc(C(C(=O)NC2CCCCC2)N(C(=O)Cc2c[nH]c3ccccc23)c2ccccc2)o1 (stereo not given)	0.5%	-5.4%	?	11.5	-3.3%	5.4%	-8.7	-12.4%	7.08µM*
CCOC(=O)C1CCN(C(c2cccnc2)c2c(NC(=O)c3ccco3)sc(C)c2C)CC1 (stereo not given)	3.8%	4.7%	?	-4.2	?	7.6%	0.8	-2.9%	28.2µM*
O=C(NCCCNC(=O)C1CCCC1)C1CCCC1	·	·	·	4.0	·	·	·	·	·
CCOc1ccc(CCN2C(=O)C(=O)N([C@@H](Cc3ccc(O)cc3)CN3CCC[C@@H]3CN3C(=O)C(=O)NC[C@@H]3Cc3ccccc3)C[C@@H]2Cc2ccccc2)cc1	26.1%	·	31.6µM*	0.1	12.4%	-2.2%	-6.3	5.4%	10µM*
SMILES	GLS inhibitor	PKM2 act	mIDH1 inhibitor	LDHA inh	rTrxR1 inhibitor	TrxR1 substrate	IDH1 autofl	IDH1 WT	IDH1 R132H conf
COCCN1C(=O)c2[nH]nc(-c3cc(C)ccc3O)c2C1c1ccc(C(C)C)cc1 (stereo not given)	-6.8%	·	?	1.8	13.4%	-3.3%	-2.7	-2.4%	31.6µM*
COc1ccc(N(C)C(=O)c2ccc3c(Cl)c4c(nc3c2)CCCC4)c(OC)c1	-1.3%	·	?	-2.4	?	-14.3%	-6.5	-0.1%	39.8µM*
CCC1c2ccsc2CCN1C(=O)/C=C/c1cccc(C)c1 (stereo not given)	·	·	·	-4.4	·	·	·	·	·
Cc1ccnc(SCc2cc(=O)c(OC(=O)c3cc([N+](=O)[O-])ccc3Cl)co2)n1	27.4%	-6.8%	11.1%	2.4	-18.5%	2.3%	·	·	·
CCOc1cc(C2c3c(-c4ccccc4O)n[nH]c3C(=O)N2Cc2cccnc2)ccc1O (stereo not given)	19.7%	·	6.8%	3.1	16.8%	1.0%	·	·	·
CC(C)C[C@@H](CN1CCC[C@@H]1CN1C(=O)C(=O)NC[C@@H]1Cc1ccccc1)N1C[C@H](Cc2ccc(O)cc2)N(CC2CCCCCC2)C(=O)C1=O	13.5%	·	28.2µM*	1.4	11.9%	1.2%	-5.6	0.1%	11.2µM*
C=CCC(O)(CCN1CCCCC1)c1ccccc1 (stereo not given)	10.4%	4.4%	6.5%	-6.8	5.0%[57.1 µM]	10.4%[57.1 µM]	·	·	·
